# In paper PMC7862700, “An all-to-all approach to the identification of sequence-specific readers for epigenetic DNA modifications on cytosine”:
# Tests used:
# Assay in all cases: DAPPL (digital affinity profiling via proximity ligation, sequencing); 10 mM Tris-HCl pH 7.5, 50 mM NaCl, 1 mM DTT, 4% glycerol, room temperature, 30 min; GST-TFs on glutathione beads, 16-mer random dsDNA library, 0.1% formaldehyde crosslink after washing; high values mean tight binding
# HSF1 = HSF1 (Homo sapiens, UniProt Q00613 1-529); settings: protein: recombinant; tags: N-terminal GST; chain copies: 3; dsDNA, one strand shown
# Chain of HSF1 (Q00613 whole entry, the tested form may be a part): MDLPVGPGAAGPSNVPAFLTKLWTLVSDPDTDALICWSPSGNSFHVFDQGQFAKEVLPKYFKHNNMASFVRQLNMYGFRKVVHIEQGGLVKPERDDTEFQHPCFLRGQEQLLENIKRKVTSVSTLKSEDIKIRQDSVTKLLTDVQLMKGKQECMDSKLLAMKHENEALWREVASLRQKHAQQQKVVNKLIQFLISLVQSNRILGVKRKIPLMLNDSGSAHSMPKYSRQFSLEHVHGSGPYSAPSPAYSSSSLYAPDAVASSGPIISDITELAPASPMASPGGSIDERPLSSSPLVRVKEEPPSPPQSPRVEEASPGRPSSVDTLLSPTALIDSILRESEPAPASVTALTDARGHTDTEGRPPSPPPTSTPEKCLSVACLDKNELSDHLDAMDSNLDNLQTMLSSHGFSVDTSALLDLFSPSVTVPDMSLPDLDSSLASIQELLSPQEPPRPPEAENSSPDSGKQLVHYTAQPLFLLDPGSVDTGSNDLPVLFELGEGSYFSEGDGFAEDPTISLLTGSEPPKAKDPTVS
# Outline: (§1)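 Binding signal is each hexamer's read frequency for a factor divided by its frequency in the tag-only sample. The factors were GST-fused human transcription factors from yeast, captured on glutathione beads, DNA-barcoded and pooled with that sample. Pools were incubated with 200 nmole of a random double-stranded 16-mer DNA library in Tris/NaCl/DTT/glycerol buffer at room temperature for 30 min, then washed, crosslinked with 0.1% formaldehyde, proximity-ligated with BsaI/T4 ligase (1 h, 37 °C), PCR-amplified and sequenced on an Illumina NextSeq500.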
# SPIC = target: T1, SPIC (Homo sapiens, UniProt Q8N5J4 1-248); settings: protein: recombinant; tags: N-terminal GST; dsDNA, one strand shown
# T1 sequence: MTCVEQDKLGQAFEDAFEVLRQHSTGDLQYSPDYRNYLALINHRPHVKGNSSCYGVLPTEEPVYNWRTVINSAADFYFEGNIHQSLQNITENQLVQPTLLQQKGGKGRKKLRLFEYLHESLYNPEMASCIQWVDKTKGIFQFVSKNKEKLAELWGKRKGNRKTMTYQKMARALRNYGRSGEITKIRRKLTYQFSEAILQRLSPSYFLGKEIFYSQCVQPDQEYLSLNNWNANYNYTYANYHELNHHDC
# Outline: as §1
# ELK1 = target: T2, ELK1 (Homo sapiens, UniProt P19419 1-428); settings: protein: recombinant; tags: N-terminal GST; dsDNA, one strand shown
# T2 sequence: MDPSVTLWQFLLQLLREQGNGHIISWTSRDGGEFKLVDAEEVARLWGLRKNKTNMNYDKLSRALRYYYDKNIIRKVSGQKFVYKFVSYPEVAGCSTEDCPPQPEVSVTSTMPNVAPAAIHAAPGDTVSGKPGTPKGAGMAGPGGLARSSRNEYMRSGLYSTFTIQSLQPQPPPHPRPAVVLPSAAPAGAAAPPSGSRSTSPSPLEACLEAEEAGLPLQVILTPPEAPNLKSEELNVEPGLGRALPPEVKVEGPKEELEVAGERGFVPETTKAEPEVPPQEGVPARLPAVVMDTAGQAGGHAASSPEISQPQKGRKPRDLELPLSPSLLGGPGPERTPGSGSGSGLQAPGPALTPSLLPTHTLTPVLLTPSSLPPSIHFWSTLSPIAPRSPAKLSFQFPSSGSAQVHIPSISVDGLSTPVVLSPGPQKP
# Outline: as §1
# GABPA = target: T3, GABPA (Homo sapiens, UniProt Q06546 1-454); settings: protein: recombinant; tags: N-terminal GST; dsDNA, one strand shown
# T3 sequence: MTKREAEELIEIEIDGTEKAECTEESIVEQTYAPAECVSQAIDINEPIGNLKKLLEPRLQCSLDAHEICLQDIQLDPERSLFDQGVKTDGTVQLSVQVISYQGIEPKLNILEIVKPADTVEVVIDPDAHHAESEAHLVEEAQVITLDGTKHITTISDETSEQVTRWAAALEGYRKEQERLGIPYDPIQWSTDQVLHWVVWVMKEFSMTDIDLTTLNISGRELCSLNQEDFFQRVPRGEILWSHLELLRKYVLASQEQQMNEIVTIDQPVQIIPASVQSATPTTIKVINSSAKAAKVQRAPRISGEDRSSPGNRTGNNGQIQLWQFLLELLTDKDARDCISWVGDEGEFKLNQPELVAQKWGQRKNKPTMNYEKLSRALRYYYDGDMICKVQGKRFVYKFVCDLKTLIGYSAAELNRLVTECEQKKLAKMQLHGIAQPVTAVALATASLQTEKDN
# Outline: as §1
# ELF1 = ELF1 (Homo sapiens, UniProt P32519 1-619); settings: protein: recombinant; tags: N-terminal GST; dsDNA, one strand shown
# Chain of ELF1 (P32519 whole entry): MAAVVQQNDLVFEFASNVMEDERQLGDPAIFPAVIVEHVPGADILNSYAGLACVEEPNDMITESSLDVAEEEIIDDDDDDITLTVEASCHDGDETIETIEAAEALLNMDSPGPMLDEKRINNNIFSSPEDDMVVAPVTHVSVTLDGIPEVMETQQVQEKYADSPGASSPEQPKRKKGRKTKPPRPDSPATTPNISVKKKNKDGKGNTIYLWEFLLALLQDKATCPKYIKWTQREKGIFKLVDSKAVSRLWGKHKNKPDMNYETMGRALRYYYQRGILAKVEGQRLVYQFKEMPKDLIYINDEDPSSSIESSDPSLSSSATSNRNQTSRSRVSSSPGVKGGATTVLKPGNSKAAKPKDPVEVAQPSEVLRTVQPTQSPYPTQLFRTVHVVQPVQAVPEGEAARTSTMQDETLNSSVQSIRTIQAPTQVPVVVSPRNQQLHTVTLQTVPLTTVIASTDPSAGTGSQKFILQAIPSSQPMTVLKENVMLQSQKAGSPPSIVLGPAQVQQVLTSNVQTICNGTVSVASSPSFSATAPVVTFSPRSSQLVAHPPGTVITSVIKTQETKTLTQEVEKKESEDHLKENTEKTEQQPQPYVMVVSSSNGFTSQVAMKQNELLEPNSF
# Outline: as §1
# EHF = target: T4, EHF (Homo sapiens, UniProt Q9NZC4 1-300); settings: protein: recombinant; tags: N-terminal GST; dsDNA, one strand shown
# T4 sequence: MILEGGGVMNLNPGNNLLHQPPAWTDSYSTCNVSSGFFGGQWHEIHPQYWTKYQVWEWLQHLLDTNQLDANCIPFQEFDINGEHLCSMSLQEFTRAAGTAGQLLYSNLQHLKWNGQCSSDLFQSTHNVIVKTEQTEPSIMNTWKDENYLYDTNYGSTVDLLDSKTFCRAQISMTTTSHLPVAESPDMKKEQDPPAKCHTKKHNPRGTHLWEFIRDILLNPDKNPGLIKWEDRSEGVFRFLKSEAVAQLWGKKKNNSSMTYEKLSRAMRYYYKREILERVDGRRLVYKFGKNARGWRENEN
# Outline: as §1
# SPIB = SPIB (Homo sapiens, UniProt Q01892 1-262); settings: protein: recombinant; tags: N-terminal GST; dsDNA, one strand shown
# Chain of SPIB (Q01892 whole entry): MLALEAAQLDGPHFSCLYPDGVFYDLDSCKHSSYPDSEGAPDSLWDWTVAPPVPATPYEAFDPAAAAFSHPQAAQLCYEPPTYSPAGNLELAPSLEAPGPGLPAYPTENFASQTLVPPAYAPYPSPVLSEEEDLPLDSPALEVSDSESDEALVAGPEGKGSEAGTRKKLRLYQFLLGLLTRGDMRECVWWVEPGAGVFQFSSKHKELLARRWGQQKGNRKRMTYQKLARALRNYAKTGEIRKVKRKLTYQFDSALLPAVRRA
# Outline: as §1
# ELK3 = target: T5, ELK3 (Homo sapiens, UniProt P41970 1-407); settings: protein: recombinant; tags: N-terminal GST; dsDNA, one strand shown
# T5 sequence: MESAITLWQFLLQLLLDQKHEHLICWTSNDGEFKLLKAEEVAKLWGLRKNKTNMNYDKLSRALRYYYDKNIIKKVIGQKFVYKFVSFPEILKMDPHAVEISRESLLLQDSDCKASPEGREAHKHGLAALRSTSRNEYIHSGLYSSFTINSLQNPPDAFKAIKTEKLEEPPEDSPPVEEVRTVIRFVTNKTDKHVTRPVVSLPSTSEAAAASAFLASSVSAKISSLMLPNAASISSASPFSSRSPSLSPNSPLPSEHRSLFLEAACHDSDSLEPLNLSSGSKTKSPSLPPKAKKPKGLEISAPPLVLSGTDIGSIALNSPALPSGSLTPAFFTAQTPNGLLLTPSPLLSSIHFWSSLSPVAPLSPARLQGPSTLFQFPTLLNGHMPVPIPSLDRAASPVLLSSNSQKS
# Outline: as §1
# ELF4 = ELF4 (Homo sapiens, UniProt Q99607 1-663); settings: protein: recombinant; tags: N-terminal GST; dsDNA, one strand shown
# Chain of ELF4 (Q99607 whole entry): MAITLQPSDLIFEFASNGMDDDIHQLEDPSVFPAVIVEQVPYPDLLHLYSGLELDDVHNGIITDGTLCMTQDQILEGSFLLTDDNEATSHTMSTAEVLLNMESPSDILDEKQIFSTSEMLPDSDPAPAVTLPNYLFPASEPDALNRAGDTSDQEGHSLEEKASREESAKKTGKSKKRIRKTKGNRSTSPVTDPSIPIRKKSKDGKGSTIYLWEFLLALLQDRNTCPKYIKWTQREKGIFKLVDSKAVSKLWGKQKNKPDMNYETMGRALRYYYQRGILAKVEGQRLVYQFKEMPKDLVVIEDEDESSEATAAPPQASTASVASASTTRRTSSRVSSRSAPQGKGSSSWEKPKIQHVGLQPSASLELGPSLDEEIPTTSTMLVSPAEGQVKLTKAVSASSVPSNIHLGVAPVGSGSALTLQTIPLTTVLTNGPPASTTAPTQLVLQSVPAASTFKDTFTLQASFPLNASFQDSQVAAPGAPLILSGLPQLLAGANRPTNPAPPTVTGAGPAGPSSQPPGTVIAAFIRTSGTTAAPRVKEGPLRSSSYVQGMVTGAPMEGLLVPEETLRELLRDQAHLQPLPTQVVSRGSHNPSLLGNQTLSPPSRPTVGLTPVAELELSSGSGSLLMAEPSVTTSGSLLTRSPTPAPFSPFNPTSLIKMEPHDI
# Outline: as §1
# ELF3 = target: T6, ELF3 (Homo sapiens, UniProt P78545 1-371); settings: protein: recombinant; tags: N-terminal GST; dsDNA, one strand shown
# T6 sequence: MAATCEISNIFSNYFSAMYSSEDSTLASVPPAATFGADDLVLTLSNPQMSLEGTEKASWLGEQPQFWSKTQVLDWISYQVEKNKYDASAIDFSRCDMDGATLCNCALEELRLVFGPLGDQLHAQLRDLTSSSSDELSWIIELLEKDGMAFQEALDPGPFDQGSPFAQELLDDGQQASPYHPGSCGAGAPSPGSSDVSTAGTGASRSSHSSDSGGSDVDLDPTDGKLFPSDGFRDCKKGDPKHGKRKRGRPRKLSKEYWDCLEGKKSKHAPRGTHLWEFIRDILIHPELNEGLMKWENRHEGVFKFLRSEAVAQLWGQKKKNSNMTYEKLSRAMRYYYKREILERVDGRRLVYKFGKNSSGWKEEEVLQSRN
# Outline: as §1
# ERF = target: T7, ERF (Homo sapiens, UniProt P50548 1-548); settings: protein: recombinant; tags: N-terminal GST; dsDNA, one strand shown
# T7 sequence: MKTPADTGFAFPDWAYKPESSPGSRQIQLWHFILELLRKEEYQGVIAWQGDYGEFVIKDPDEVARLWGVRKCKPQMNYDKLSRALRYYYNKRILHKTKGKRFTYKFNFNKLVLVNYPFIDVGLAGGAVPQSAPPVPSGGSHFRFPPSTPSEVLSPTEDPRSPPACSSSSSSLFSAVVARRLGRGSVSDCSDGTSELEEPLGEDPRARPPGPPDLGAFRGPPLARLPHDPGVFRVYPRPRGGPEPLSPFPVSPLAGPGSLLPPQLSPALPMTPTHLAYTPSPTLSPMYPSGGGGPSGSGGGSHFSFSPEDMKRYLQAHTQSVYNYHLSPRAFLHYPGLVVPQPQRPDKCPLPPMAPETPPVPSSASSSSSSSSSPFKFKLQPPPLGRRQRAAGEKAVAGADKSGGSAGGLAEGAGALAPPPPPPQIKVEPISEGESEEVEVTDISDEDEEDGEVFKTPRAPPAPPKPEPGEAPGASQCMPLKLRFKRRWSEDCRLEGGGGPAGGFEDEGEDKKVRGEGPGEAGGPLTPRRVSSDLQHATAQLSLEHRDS
# Outline: as §1
# ETS2 = target: T8, ETS2 (Homo sapiens, UniProt P15036 1-469); settings: protein: recombinant; tags: N-terminal GST; dsDNA, one strand shown
# T8 sequence: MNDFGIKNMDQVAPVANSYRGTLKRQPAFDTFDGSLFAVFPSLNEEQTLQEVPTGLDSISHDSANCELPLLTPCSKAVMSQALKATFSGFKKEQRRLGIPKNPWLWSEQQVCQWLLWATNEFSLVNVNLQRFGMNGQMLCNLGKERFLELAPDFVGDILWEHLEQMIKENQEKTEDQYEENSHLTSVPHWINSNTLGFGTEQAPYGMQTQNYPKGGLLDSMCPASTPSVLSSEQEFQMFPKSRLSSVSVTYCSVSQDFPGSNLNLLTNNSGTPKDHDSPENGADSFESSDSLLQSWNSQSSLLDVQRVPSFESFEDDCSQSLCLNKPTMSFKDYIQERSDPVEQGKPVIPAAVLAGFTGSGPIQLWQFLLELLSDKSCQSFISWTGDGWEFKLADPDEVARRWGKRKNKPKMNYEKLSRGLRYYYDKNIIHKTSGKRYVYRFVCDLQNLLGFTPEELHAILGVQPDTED
# Outline: as §1
sequence,measurement,setting,value
GCAGAA,binding signal,HSF1,"1.15 fold enrichment (6-mer frequency, TF over GST control)"
same,binding signal,SPIC,"1.03 fold enrichment (6-mer frequency, TF over GST control)"
GCCGAA,binding signal,ELK1,"1 fold enrichment (6-mer frequency, TF over GST control)"
same,binding signal,GABPA,"1.02 fold enrichment (6-mer frequency, TF over GST control)"
same,binding signal,ELF1,"1.01 fold enrichment (6-mer frequency, TF over GST control)"
same,binding signal,EHF,"1.03 fold enrichment (6-mer frequency, TF over GST control)"
same,binding signal,SPIB,"1.02 fold enrichment (6-mer frequency, TF over GST control)"
same,binding signal,ELK3,"1.06 fold enrichment (6-mer frequency, TF over GST control)"
same,binding signal,HSF1,"1.14 fold enrichment (6-mer frequency, TF over GST control)"
same,binding signal,SPIC,"1.09 fold enrichment (6-mer frequency, TF over GST control)"
same,binding signal,ELF4,"1.06 fold enrichment (6-mer frequency, TF over GST control)"
same,binding signal,ELF3,"1.02 fold enrichment (6-mer frequency, TF over GST control)"
same,binding signal,ERF,"1.05 fold enrichment (6-mer frequency, TF over GST control)"
same,binding signal,ETS2,"1.04 fold enrichment (6-mer frequency, TF over GST control)"
TCGAGG,binding signal,HSF1,"1.04 fold enrichment (6-mer frequency, TF over GST control)"
